M1 PAM: positive allosteric modulators of human M1 muscarinic receptor; P11229; CHO-K1 hM1, Fluo-8 calcium fluorescence, ACh EC20; 0% = ACh EC20, 100% = maximal ACh; activation, % at 3 µM; hit rate 0.088% among 360,000; AID 588819; in the data active = activation above about 19%, passing the limit was not always enough
Target sequence (P11229 whole entry, looked up): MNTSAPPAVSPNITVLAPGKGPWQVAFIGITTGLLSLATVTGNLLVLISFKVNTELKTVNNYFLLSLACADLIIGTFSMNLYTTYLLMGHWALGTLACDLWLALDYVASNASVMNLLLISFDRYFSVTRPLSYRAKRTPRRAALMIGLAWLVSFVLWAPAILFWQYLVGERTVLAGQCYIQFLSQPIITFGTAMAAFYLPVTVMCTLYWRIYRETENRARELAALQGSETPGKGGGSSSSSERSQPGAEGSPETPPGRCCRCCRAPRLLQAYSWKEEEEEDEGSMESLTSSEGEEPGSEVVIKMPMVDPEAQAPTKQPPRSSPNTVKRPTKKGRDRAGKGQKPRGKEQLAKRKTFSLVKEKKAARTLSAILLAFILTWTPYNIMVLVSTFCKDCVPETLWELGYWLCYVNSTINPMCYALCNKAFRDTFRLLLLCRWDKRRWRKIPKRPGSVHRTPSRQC
CHO-K1 Ca antag: counter-screen for M1 antagonists: effect in parental CHO-K1 cells | ATP-induced calcium, Fluo-8 fluorescence | inhibition, % at 3 µM | AID 602250 | hit rate 0.6% among 360,000;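 active = inhibition above a per-plate cutoff, the plate's mean sample inhibition plus 3 SD, cut at about 24% in these data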;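 also: 0% = DMSO plus EC80 ATP and 100% = DMSO alone without ATP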
M1 ag: agonists of human M1 muscarinic receptor; P11229; CHO-K1 hM1, Fluo-8 calcium fluorescence, agonist mode; 0% DMSO, 100% acetylcholine EC100; activation, % at 3 µM; hit rate 0.33% among 360,000; AID 588814;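 active = activation above the run's mean compound activation plus 3 SD, cut at about 16% in these data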;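 also: peak over basal fluorescence ratio within a 140 s kinetic read after compound addition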
M1 antag: blocks human M1 muscarinic receptor; P11229; CHO-K1 hM1, Fluo-8 calcium fluorescence, ACh EC80 antagonist; inhibition, % at 3 µM; hit rate 1.3% among 360,000; AID 588852;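 active = percent inhibition above its own plate's cutoff, namely the mean of that plate's compound wells plus 3 SD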;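 also: peak over basal fluorescence ratio during 140 s after agonist addition; 0% = ACh EC80 plus DMSO and 100% = DMSO alone without agonist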
M1 PAM parental: M1 PAM counterscreen hit in parental CHO-K1 cells; activation, % at 3 µM; ATP EC20, Fluo-8 calcium fluorescence; 0% at ATP EC20, 100% at ATP max; hit rate 0.02% among 360,000; AID 602247;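 active = activation above the run cutoff, the mean activation of all test compounds plus 3 SD, cut at about 40% in these data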;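 also: peak over basal fluorescence ratio in a 140 s read after ATP addition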
CHO-K1 Ca ag: nonselective activator or artifact in parental CHO-K1 cells | hit rate 0.48% among 360,000 | Fluo-8 calcium fluorescence; scaled to maximal ATP response, vehicle zero | AID 602248 | activation, % at 3 µM; in the data active = activation above about 15%;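 also: untransfected CHO-K1 host cells lacking M1 receptor as counterscreen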
* hit, by the source's call; x = not tested or not shown. Most compounds without a hit are left out; they make up all but 2.4% or so of the library.

SMILES	M1 PAM	CHO-K1 Ca antag	M1 ag	M1 antag	M1 PAM parental	CHO-K1 Ca ag
CCCCCCCCn1c2c(c(=N)c3ccccc31)CCC2	-27	31*	-6	47*	-7	8
CCOC(=O)C1(Cc2ccc(OC)cc2)CCN(S(C)(=O)=O)CC1	4	-11	-2	1	6	1
CC/C(=N\NC(=O)CSc1ncccn1)c1ccc2c(c1)OCCO2	1	26*	-12	0	-9	0
COc1ccc(-n2c(SCC(=O)N(C)C3CCS(=O)(=O)C3)nc3ccc(O)cc3c2=O)cc1OC (stereo not drawn)	-1	-1	-4	3	-4	0
COc1ccc(-c2nn(-c3ccccc3)cc2C(=O)NC(=S)Nc2cc(Cl)ccc2Cl)cc1	26*	-5	1	-37	10	0
CC(=O)c1ccc(OC(=O)C2CSC3(C)CCC(=O)N23)cc1 (stereo not drawn)	2	-7	-3	-2	14	0
O=C(NCCc1ccccc1)c1cc(-c2ccccc2)c(N2CCOCC2)s1	11	-13	9	-1	1	0
COc1ccc(N2CC(O)(c3ccc(OC(F)F)cc3)[N+]3=C2CCCC3)cc1 (stereo not drawn)	-19	-3	-7	42*	7	0
CC(C1CC1)N(Cc1ccccc1)C(=S)Nc1ccccc1Cl (stereo not drawn)	-1	-15	-5	5	20	18*
CCOc1ccc(N2CC(O)(c3cccs3)[N+]3=C2CCCC3)cc1 (stereo not drawn)	-11	-7	-4	41*	17	1
Cc1cccc(CSC2=NCCN2S(=O)(=O)c2ccc(F)cc2)c1	-16	11	-2	39*	-25	-1
COc1ccc(C(=O)N/C(=C\c2cn(S(=O)(=O)N(C)C)c3ccccc23)C(=O)N2CCN(C)CC2)cc1OC	8	5	-3	-11	-5	1
O=C(CCc1ccccn1)N1CCCC(Nc2ccc(F)cc2)C1 (stereo not drawn)	4	1	0	-5	18	1
COC(=O)C(Cc1ccccc1)NC(=O)c1ccc(NS(=O)(=O)c2ccc3[nH]c(=O)[nH]c3c2)cc1 (stereo not drawn)	4	-9	0	4	-5	0
Cc1ccc(CSCC(=O)Nc2cc(S(=O)(=O)N3CCOCC3)ccc2OCC(F)(F)F)cc1	1	-8	-7	-1	2	0
CCOC(=O)c1c(-c2ccccc2)csc1NC(=O)c1ccc(S(=O)(=O)N2CC(C)OC(C)C2)cc1 (stereo not drawn)	-1	-4	-3	-4	12	0
Cn1ccnc1C1CCCCN1Cc1nc(-c2ccc(Cl)cc2)no1 (stereo not drawn)	-19	-11	-7	32*	-2	2
O=C(C[n+]1cc(-c2ccc(Cl)cc2)n2c1CCC2)Nc1nc(-c2ccc(F)cc2)cs1	4	4	-5	-1	12	18*
O=C(COC(=O)/C=C/c1ccc(F)cc1)NC1CCS(=O)(=O)C1 (stereo not drawn)	14	-10	-1	-11	-13	0
CCCCN1C(=O)C(=O)N(CC(=O)Nc2cc(Cl)ccc2OC)C1=O	28*	-20	1	-19	-2	1
CN(Cc1ccccc1)C(=S)Nc1ccc(OC(F)F)cc1	-2	8	-11	-3	8	0
Cc1ccc(N2C(=O)CSC23C(=O)Nc2ccccc23)cc1 (stereo not drawn)	-19	-3	-5	41*	11	0
Nc1nnc2cc(Cl)ccc2n1	28*	-22	8	-16	-5	0
Cc1cc(C)c(S(=O)(=O)Cc2ccccc2)c(=O)[nH]1	9	25*	-1	4	-16	0
Cc1cc(N2CCCCCC2)nc2ccc(F)cc12	-15	-8	31*	15	20	0
SMILES	M1 PAM	CHO-K1 Ca antag	M1 ag	M1 antag	M1 PAM parental	CHO-K1 Ca ag
CN1CCN(CCC=C2c3ccccc3Sc3ccc(S(=O)(=O)N(C)C)cc32)CC1	-9	-3	-3	-13	-3	2
CC(C)CN(CCCNC(=O)CN1N=C(c2ccc(Cl)cc2)CCC1=O)CC(C)C	8	-13	-4	-20	14	-1
O=C(NCCc1cccc(F)c1)C1CCN(S(=O)(=O)c2ccc(F)cc2)CC1	9	-4	-1	-14	10	3
O=C(Cc1ccccc1F)N1CCN(S(=O)(=O)c2ccc(Cl)cc2)CC1	0	-3	-6	-4	-3	0
COc1ccc(NC(=S)N2CCC(C(=O)c3ccc(OC)cc3)CC2)cc1	1	-13	-5	-2	11	3
O=C1C2CSCN2C(=O)CN1CCCN1CCN(C(c2ccccc2)c2ccccc2)CC1 (stereo not drawn)	-26	9	-9	62*	0	-1
COc1ccc(-c2cc(C(=O)N(C)CC(=O)Nc3cccc(F)c3)c3ccccc3n2)cc1OC	-15	14	3	37*	-11	9

Bioassay records (PubChem)
